The nature of test [1]: qHTS of pediatric cancer cell lines to identify multiple opportunities for drug repurposing: Primary screen for LAN-5 cells (AID 1347100). Also: potency is read from the fitted curve at half-maximal effect.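 As to activity change, negative = cytotoxic: plate controls were DMSO neutral control for no effect and bortezomib positive control for full effect.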 Put shortly:
(§1)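 Cells (500-1,000/well) rested 5 h, then received compounds for 48 h; metabolically active cells were measured by CellTiter-Glo luminescence. Final concentrations spanned up to 46 µM (MIPE, 11-point) or 0.59 nM-46 µM (NPC, 8-point) in primary screens, 11-point in follow-ups.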
On the technique in general: In qHTS, concentration-response curves come from the screen itself.

Test [2] in a line: qHTS of pediatric cancer cell lines to identify multiple opportunities for drug repurposing: Primary screen for BT-12 cells (AID 1347101). Also: nearly all actives have a fitted effect of over 25% in size. Also: potency is read from the fitted curve at half-maximal effect.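 As to activity change, negative = cytotoxic: plate controls were DMSO for no effect and bortezomib positive control for full effect.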 Put shortly:
as §1

A short description of test [3]: qHTS of pediatric cancer cell lines to identify multiple opportunities for drug repurposing: Primary screen for OHS-50 cells (AID 1347103). Also: nearly all actives have a fitted effect of over 40% in size. Also: potency is read from the fitted curve at half-maximal effect.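 As to activity change, negative = cytotoxic: plate controls were DMSO neutral control for no effect and bortezomib positive control for full effect.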 The method in brief:
as §1

Test [4] in a line: qHTS of pediatric cancer cell lines to identify multiple opportunities for drug repurposing: Primary screen for RD cells (AID 1347104). Also: nearly all actives have a fitted effect of over 55% in size. Also: potency is read from the fitted curve at half-maximal effect.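 As to activity change, negative = cytotoxic: plate controls were DMSO for no effect and bortezomib for full effect.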 Put shortly:
(§2)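 Viability was measured as metabolically active cells after 48 hours of treatment, read by CellTiter-Glo luminescence. Compounds were tested at multiple final concentrations, giving concentration-response curves.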

Test [5] can be described thus: qHTS of pediatric cancer cell lines to identify multiple opportunities for drug repurposing: Primary screen for control Hh wild type fibroblast cells (AID 1347106).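 Also: series mostly up to about 46 µM; % is scaled to controls: 0 for no effect and ±100 for the full control effect; a drop in luminescence marks cytotoxicity and a rise apparent proliferation; nearly all actives have a fitted effect of over 55% in size.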 The method in brief:
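Cells (500-1,000/well) in growth media were settled 5 h at 37 degrees C, then given compounds for 48 h. Viability was read as CellTiter-Glo luminescence. Primary runs used MIPE at 11 points (0.78 nM-46 µM) and NPC at 8 points (0.59 nM-46 µM); follow-ups used 11 points.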

Test [6] is described as follows: qHTS of pediatric cancer cell lines to identify multiple opportunities for drug repurposing: Primary screen for Rh30 cells (AID 1347107). Also: series mostly up to about 46 µM; % is scaled to controls: 0 for no effect and ±100 for the full control effect; nearly all actives have a fitted effect of over 75% in size. Put shortly: as §1
Test [7] in a line: qHTS of pediatric cancer cell lines to identify multiple opportunities for drug repurposing: Primary screen for Rh41 cells (AID 1347108). Also: nearly all actives have a fitted effect of over 70% in size.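 As to activity change, negative = cytotoxic: series mostly up to about 46 µM; luminescence drop marks cytotoxic hits.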 Put shortly:
as §2

Test [8] is described as follows: qHTS of pediatric cancer cell lines to identify multiple opportunities for drug repurposing: Primary screen for MG 63 (6-TG R) cells (AID 1347105). Also: % is scaled to controls: 0 for no effect and ±100 for the full control effect; nearly all actives have a fitted effect of over 50% in size. Put shortly:
as §2

Test [9] in a line: qHTS of pediatric cancer cell lines to identify multiple opportunities for drug repurposing: Primary screen for Rh18 cells (AID 1347102). Also: % is scaled to controls: 0 for no effect and ±100 for the full control effect; nearly all actives have a fitted effect of over 65% in size. The method in brief: as §1
A short description of test [10]: qHTS of pediatric cancer cell lines to identify multiple opportunities for drug repurposing: Confirmatory screen for NB1643 cells (AID 1347109). Also: nearly all actives have a fitted effect of over 45% in size. Also: potency is read from the fitted curve at half-maximal effect.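 As to activity change, negative = cytotoxic: plate controls were DMSO for no effect and bortezomib for full effect.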 The method in brief: as §1
Test [11] is described as follows: qHTS of pediatric cancer cell lines to identify multiple opportunities for drug repurposing: Confirmatory screen for A673 cells (AID 1347110).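 Also: cells exposed to compound for 48 h before the viability read; nearly all actives have a fitted effect of over 65% in size.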 Also: potency is read from the fitted curve at half-maximal effect. Put shortly:
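Viability was read as ATP luminescence (CellTiter-Glo) after 48 h of compound exposure at 37 C in A673 cells seeded at 500-1,000/well. Titrations reached 46 uM final, with 11 points in the confirmatory screen. Concentration-response curves were fitted directly.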

Test [12] in a line: qHTS of pediatric cancer cell lines to identify multiple opportunities for drug repurposing: Confirmatory screen for LAN-5 cells (AID 1347113). Also: nearly all actives have a fitted effect of over 65% in size. Also: potency is read from the fitted curve at half-maximal effect. The method in brief: as §1
Test [13] can be described thus: qHTS of pediatric cancer cell lines to identify multiple opportunities for drug repurposing: Confirmatory screen for DAOY cells (AID 1347114). Also: nearly all actives have a fitted effect of over 65% in size. Also: potency is read from the fitted curve at half-maximal effect. As to activity change, negative = cytotoxic: % is scaled to controls: 0 for no effect and ±100 for the full control effect. The method in brief: (§3)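 Viability measured as metabolically active cells via CellTiter-Glo luminescence following 48 hours of compound exposure, 11-point dilutions in confirmatory testing. 500-1,000 cells/well plated 5 hours before dosing; controls were DMSO and 2.3 µM bortezomib.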

The nature of test [14]: qHTS of pediatric cancer cell lines to identify multiple opportunities for drug repurposing: Confirmatory screen for NB-EBc1 cells (AID 1347115).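 Also: cells exposed to compound for 48 h before the viability read; nearly all actives have a fitted effect of over 45% in size.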 Also: potency is read from the fitted curve at half-maximal effect. As to activity change, negative = cytotoxic: % is scaled to controls: 0 for no effect and ±100 for the full control effect. The method in brief:
as §1

Test [15] in a line: qHTS of pediatric cancer cell lines to identify multiple opportunities for drug repurposing: Confirmatory screen for SJ-GBM2 cells (AID 1347116). Also: nearly all actives have a fitted effect of over 60% in size. Also: potency is read from the fitted curve at half-maximal effect.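 As to activity change, negative = cytotoxic: plate controls were DMSO for no effect and bortezomib for full effect.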 Put shortly:
as §3

A short description of test [16]: qHTS of pediatric cancer cell lines to identify multiple opportunities for drug repurposing: Confirmatory screen for BT-37 cells (AID 1347117). Also: nearly all actives have a fitted effect of over 55% in size. Also: potency is read from the fitted curve at half-maximal effect.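 As to activity change, negative = cytotoxic: plate controls were DMSO for no effect and bortezomib for full effect.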 Put shortly:
as §1

The nature of test [17]: qHTS of pediatric cancer cell lines to identify multiple opportunities for drug repurposing: Confirmatory screen for TC32 cells (AID 1347118). Also: potency is read from the fitted curve at half-maximal effect. The method in brief: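 Measured quantity: luminescence from CellTiter-Glo, reflecting metabolically active TC32 cells following 48 h of compound. Curves came straight from multi-point titrations, with 8 or 11 points in primary and 11 in confirmatory screening.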

A short description of test [18]: qHTS of pediatric cancer cell lines to identify multiple opportunities for drug repurposing: Confirmatory screen for control Hh wild type fibroblast cells (AID 1347121).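 Also: plate controls were DMSO for no effect and bortezomib for full effect; nearly all actives have a fitted effect of over 70% in size.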 The method in brief:
as §1

A short description of test [19]: qHTS of pediatric cancer cell lines to identify multiple opportunities for drug repurposing: Confirmatory screen for Rh41 cells (AID 1347123). Also: nearly all actives have a fitted effect of over 60% in size. Also: potency is read from the fitted curve at half-maximal effect. Put shortly: as §1
A short description of test [20]: qHTS of pediatric cancer cell lines to identify multiple opportunities for drug repurposing: Confirmatory screen for MG 63 (6-TG R) cells (AID 1347119). Also: potency is read from the fitted curve at half-maximal effect; nearly all actives have a fitted effect of over 55% in size. The method in brief: as §1

Experimental findings from PubChem BioAssay (NCATS) are described below.

Each structure is given as a SMILES string. Results filed as inconclusive are left out. Values without a mark were called inactive. Activity calls are given as the source filed them. Calls follow the shape of the dose curve; as a rule, active = well fitted curve in the direction sought with a large enough effect; inconclusive = small, poorly fitted or top-dose-only effect, or another doubt; inactive = no such curve, though single readings can be large; an effect the other way counts as inactive or inconclusive.

For the compound `CC(C)(C)NC(=O)[C@@H]1CN(Cc2cccnc2)CCN1C[C@@H](O)C[C@@H](Cc1ccccc1)C(=O)N[C@H]1c2ccccc2C[C@H]1O`, the Potency entry in [1], in test [2], in test [3], in [4], in test [5] and in test [6] was “inactive” each time. In test [7], the Potency result was “inactive”.

For `CCCOC(C(=O)OC1CCN(C)CC1)(c1ccccc1)c1ccccc1`, the Potency result in [1], in test [2], in test [8], in test [5] and in test [6] was “inactive” in each case. Besides, in [3], the Potency is 27.6 µM (active).

As for `Cc1c(C)n(CCN(C)C)c2ccc(C(=O)OCCN(C)C)cc12`, the Potency entry in [1], in test [9], in test [3], in test [4], in [8] and in [5] was “inactive” throughout. For the same compound, the Potency result in [6] was “inactive”.

In the case of `NC(=O)CC[C@@H]1NC(=O)[C@H](Cc2ccccc2)NC(=O)[C@H](Cc2ccc(O)cc2)NC(=O)CCSSC[C@@H](C(=O)N2CCC[C@H]2C(=O)N[C@@H](CCCN=C(N)N)C(=O)NCC(N)=O)NC(=O)[C@H](CC(N)=O)NC1=O`, the Potency result in test [1], in test [2], in [3], in [4], in [8] and in [5] was “inactive” throughout. Also, the Potency result in test [6], in test [7], in [10], in [11], in test [12] and in [13] was “inactive” throughout. For the same compound, the Potency result in test [14], in test [15], in [16], in test [17], in test [18] and in test [19] was “inactive” throughout.

In the case of `CCn1cc(C(=O)O)c(=O)c2cnc(N3CCCC3)nc21`, the activity change, negative = cytotoxic in test [1] is -2.09% [at 9.22 µM]; in [2] it was 1.9% [at 11.5 µM]; in test [3] it was -0.536% [at 11.5 µM]; in test [4], -0.58% [at 9.22 µM]; in [8], -14.9% [at 9.22 µM]; in test [5] it was 4.15% [at 9.22 µM]. In addition, the activity change, negative = cytotoxic in test [7] is 12.6% [at 9.22 µM].

Take `NC(CS)C(=O)O` (stereo not drawn): the Potency result in [1], in test [2], in test [3], in test [4], in test [8] and in test [5] was “inactive” in each case. The Potency result in [6] and in test [7] was “inactive” each time.

With `CC(C)NC[C@@H](O)COc1cccc2ccccc12`, the Potency entry in [1], in test [2], in test [8], in [5], in test [6] and in [7] was “inactive” throughout. For the same compound, in [4], the Potency was 26.6 µM (active).

On to `NCCc1ccn[nH]1`, for which the Potency entry in test [1], in test [2], in [3], in [4], in test [8] and in [5] was “inactive” in each case. The Potency entry in test [7] was “inactive”.

As for `CN=C(NC#N)NCCSCc1csc(N=C(N)N)n1`, the Potency result in test [1], in test [2], in [3], in test [4], in test [8] and in test [5] was “inactive” in each case. The Potency result in test [6] and in test [7] was “inactive” in each case.

With `COc1cc(C=C2CCC/C(=C\c3ccc(O)c(OC)c3)C2=O)ccc1O`, the Potency was 7.5 µM (active) in [1]; 11 µM (active) in test [2]; 19.5 µM (active) in test [3]; 10.6 µM (active) in test [4]; 18.5 µM (active) in test [10]; 185 nM (active) in [11]. Moreover, the Potency in test [12] is 5.85 µM (active); in [13] it was 14.7 µM (active); in test [14] it was 23.3 µM (active); in test [15] it was 18.5 µM (active); in [16], 5.85 µM (active); in test [17] it was 414 nM (active). Also, the values for the Potency in [20] and in test [19] were 20.8 µM (active) and 14.7 µM (active), respectively. Further, the Potency result in test [5] and in test [18] was “inactive” in each case.

As to `OC[C@@H](O)[C@@H](O[C@@H]1O[C@H](CO)[C@H](O)[C@H](O)[C@H]1O)[C@H](O)[C@@H](O)CO`, the Potency entry in test [1], in [2], in test [3], in [4], in [8] and in [5] was “inactive” in each case.

As to `CCCN1CCCC[C@H]1C(=O)Nc1c(C)cccc1C`, the Potency entry in [1], in test [2], in [3], in test [4], in test [8] and in test [5] was “inactive” in each case. Moreover, the Potency result in test [7] is “inactive”.

For the compound `Cc1onc(-c2c(Cl)cccc2Cl)c1C(=O)N[C@@H]1C(=O)N2[C@@H]1SC(C)(C)[C@@H]2C(=O)O`, the Potency result in test [1], in test [2], in test [3], in test [4], in test [8] and in [5] was “inactive” throughout. For the same compound, the Potency entry in test [6] and in [7] was “inactive” each time.

`CC(=O)c1ccc2c(c1)N(CCCN1CCC(CCO)CC1)c1ccccc1S2`: the Potency entry in test [1], in test [8], in test [5] and in [7] was “inactive” each time.

In the case of `O=C(COc1ccc(Cl)cc1)N1CCN(Cc2ccc3c(c2)OCO3)CC1`, the Potency result in [1], in test [9], in test [4], in [8], in test [5] and in test [6] was “inactive” in each case. Moreover, the Potency entry in [7] is “inactive”.

`CC(C)N=C(N)/N=C(\N)Nc1ccc(Cl)cc1`: the Potency entry in test [1], in test [8], in test [5], in [6] and in test [7] was “inactive” each time.

Turning to `O=S1(=O)c2cccc3cccc(c23)N1CCCN1CCN(c2ccc(F)cc2)CC1`, the Potency result in test [2], in test [9], in [4], in test [8], in [5] and in [6] was “inactive” in each case. Moreover, the Potency entry in test [7] was “inactive”.

On to `Cc1ccccc1C(=O)Nc1ccc(C(=O)N2CCCC(N(C)C)c3ccccc32)cc1` (stereo not drawn), for which the Potency was 18.8 µM (active) in test [1], 21.9 µM (active) in [3] and 16.8 µM (active) in test [7]. Also, the Potency entry in [5] and in [6] was “inactive” throughout.

Take `Nc1ccn([C@@H]2O[C@H](CO)[C@@H](O)C2(F)F)c(=O)n1`: the Potency in test [1] is 0.075 µM (active); in [3], 11 µM (active). The Potency result in [9], in test [4], in test [5], in test [6] and in test [7] was “inactive” throughout.

Take `CCN(CC)CCOC(=O)C(c1ccccc1)C1CCCCC1` (stereo not drawn): the Potency result in [1], in test [9], in test [8], in test [5] and in [6] was “inactive” each time. Besides, the Potency in [3] is 21.9 µM (active).
